# Compound activity (PubChem)
# TROY NFkB inh – inhibitors of TROY-dependent NF-kB signaling; Q293 LMP1-TROYcd NF-kB luciferase reporter, 4 h; inhibition, % at 10 µM; hit rate 0.98% among 360,000; AID 1347056;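 active = compounds whose plate-normalised and pattern-corrected inhibition of the luciferase reporter signal at the single screening dose is 50% or more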
# CF NFkB block – cystic fibrosis NF-kB activation inhibition. KKLEB NF-kB-GFP reporter, PAF-induced, GFP fluorescence overnight. inhibition, % at 5 µM. hit rate 0.86% among 360,000. AID 588850;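 active = at least 50% inhibition at 5 µM, scaled per plate between neutral and stimulator controls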;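 also: PAF is a Pseudomonas aeruginosa culture filtrate used as stimulus; plate controls were PAF-stimulated DMSO wells for no effect and unstimulated DMSO wells for full effect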
# Peg3 prom inh – reduces Peg3 promoter-driven luciferase expression in HeLa; HeLa PEG-Prom luciferase reporter, luminescence, overnight; inhibition, % at 20 µM; hit rate 1.7% among 360,000;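 active = inhibition of at least 50% at 20 µM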
# KKLEB cytotox – CF airway cell cytotoxicity counter-screen; KKLEB CF airway cells viability, ATPlite luminescence, overnight; active compounds read low; cells stimulated with P. aeruginosa culture filtrate; activity change (cytotoxicity), % at 5 µM; hit rate 0.36% among 360,000; AID 602141;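 active = corrected activity change at or below -50% at 5 µM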
# TWEAK-Fn14 inh – TWEAK-Fn14 signaling inhibition | TWEAK-stimulated Fn14 reporter cells, luciferase luminescence, 8 h | inhibition, % at 10 µM | hit rate 2% among 360,000 | AID 1159606; in the data active = inhibition above about 50%
# HIF-2a block – inhibitors of HIF-2a | hit rate 0.72% among 360,000 | inhibition, % at 18.8 µM | 786-0 RCC cells HIF-2a reporter, luciferase luminescence, overnight;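 active = inhibition of the luminescence signal of 40% or more relative to plate controls, in a single-dose primary screen at 18.75 µM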
# Starred values were filed as active, the others as inactive; . = no result given. Most compounds without a hit are left out; they make up all but 4% or so of the library.
SMILES,TROY NFkB inh,CF NFkB block,Peg3 prom inh,KKLEB cytotox,TWEAK-Fn14 inh,HIF-2a block
Cc1cc(N/N=C/c2ccc(O)cc2O)nc(-c2ccccc2O)n1,20,78*,67*,-2,65*,-190
COc1cc(/C=C2\SC(=N)N(c3ccc(F)cc3)C2=O)ccc1O,14,62*,42,-40,52*,19
Cc1csc(NC(=O)CSc2nnc(-c3ccco3)n2C)n1,81*,3,-21,-1,86*,7
C=CCn1c(SCC(C)=O)nc2scc(-c3ccco3)c2c1=O,-5,6,11,-7,38,8
CC(C)(C)OC(=O)N1CCC(NC(=O)c2[nH]cnc2C(=O)Nc2ccccc2)CC1,-11,11,52*,-8,-2,19
Cc1cccc(NC2=C(NCCO)C(=O)c3ccccc3C2=O)c1,11,1,-20,1,24,-54
COc1cccc(N2CC(=O)Nc3c(oc4nc(-c5ccccc5)cc(C)c34)C2=O)c1,71*,1,-1,-5,41,15
CCCC(=O)Nc1nnc(S(=O)(=O)N(C)Cc2ccco2)s1,11,-1,-4,7,16,7
COCCN(CCOC)Cc1c(C)[nH]c2ccccc2c1=O,11,-2,14,1,1,20
CC(=O)c1cccc(OCC(=O)c2cc(C)n(-c3cc(C)on3)c2C)c1,-2,-6,-10,-3,6,-15
Cc1cccc(-c2cc(N)n(-c3ccccc3)n2)c1,-50,12,-302,-7,-4,-320
O=C(Nc1nnc(CCS(=O)(=O)c2ccc(Br)cc2)s1)c1ccc([N+](=O)[O-])cc1,-20,5,5,-12,51*,-4
COc1ccc(CCN(C(=O)c2ccc(F)cc2)C2=CC3CCC(C2)N3C)cc1OC (configuration not stated),-5,-6,-1,-4,68*,13
O=C(NCCC1=CCCCC1)C1CC(=O)N(Cc2ccccc2)C1 (configuration not stated),5,20,9,0,95*,4
O=C(C1CC(c2ccc(F)cc2)=NO1)N1CCCc2ccccc21 (configuration not stated),-14,14,-32,-19,8,-41
Cc1ccc(NNC(=O)C(O)(c2cccc(C(F)(F)F)c2)c2cccc(C(F)(F)F)c2)cc1,43,-14,67*,6,22,6
CCCN(CCO)CCCc1ccccc1,.,2,9,2,9,9
CN1CCN(c2ccc(NC(=O)COc3cccc4ccccc34)cc2)CC1,1,10,-42,-14,2,-45
CCN(CC)c1ccc(N2C(=O)CSC2=S)cc1,-10,5,13,-1,72*,9
CCN(CC)S(=O)(=O)c1ccc(N2CCCC2)c(NC(=O)C2=NN(c3ccccc3)C(=O)CC2)c1,6,18,16,2,-2,30
O=C(CCN1C(=O)/C(=C/c2cccs2)SC1=S)Nc1cccc(O)c1,54*,-23,-13,4,6,-1
COc1ccc(CCNC(=O)C(=O)NCC2CCCN2S(=O)(=O)c2ccccc2)cc1 (configuration not stated),51*,-4,39,1,-18,9
O=C(CCN1CCN(Cc2ccccc2)CC1)NNC(=O)c1cc2ccccc2o1,-4,13,13,7,5,1
Cn1nc(C(=O)Nc2cccc(S(N)(=O)=O)c2)c2ccccc2c1=O,-37,-26,0,-5,11,-14
CCCOc1ccc(C(=O)N/N=C/c2c[nH]c3ccc(Br)cc23)cc1,-11,2,51*,2,8,14
SMILES,TROY NFkB inh,CF NFkB block,Peg3 prom inh,KKLEB cytotox,TWEAK-Fn14 inh,HIF-2a block
O=C(O)c1cc(-c2ccc(/C=C3/SC(=S)N(Cc4ccccc4)C3=O)o2)ccc1Cl,52*,-30,-74,0,34,-166
Cc1ccc(S(=O)(=O)N2CCN(Cc3cc(=O)n4ccccc4n3)CC2)c(C)c1,0,-10,15,6,-15,-1
O=C1/C(=C/c2ccncc2)CCC/C1=C\c1ccncc1,82*,86*,101*,-36,103*,93*
CC(c1ccco1)N(C(=O)c1ccccc1NS(=O)(=O)c1ccc(Cl)c([N+](=O)[O-])c1)c1ccccn1 (configuration not stated),71*,17,45,-4,38,9
Oc1ccc(CN2CCN(Cc3ccccc3)CC2)c2cccnc12,-7,-10,-25,-4,3,14
CC(C)CC1C(=O)N(Cc2cn(CCC3OCCCO3)nn2)CCS(=O)(=O)N1Cc1ccc(-c2ccc(Cl)cc2)cc1 (configuration not stated),6,7,22,-12,17,3
CCCCCCCC/C=C\CCCCCCCC(=O)NCCc1ccc(O)c(O)c1,-23,59*,-13,6,-11,18
Cc1ccc(-c2cc(-c3ccccc3)no2)cc1,-26,-18,-233,-32,60*,-121
Cc1ccc2ccc(S(=O)(=O)NCc3ccccn3)cc2c1,-22,-6,-98,7,-30,-136
Cc1cc(CN(C)C(=O)c2cc(COc3ccc4ncccc4c3)on2)on1,1,7,-27,8,27,-50
CC(C)=CC(O)C/C(C)=C/COc1ccc2ccc(=O)oc2c1 (configuration not stated),8,14,94*,7,83*,-2
O=C(Nc1ccc(OCC(F)(F)C(F)F)c(C(F)(F)F)c1)c1ccc(Cl)cc1,52*,42,25,-40,77*,-13
COc1ccc(C2=Nn3c(nnc3-c3ccccc3Cl)SC2)cc1OCC1CC1,61*,40,37,-24,32,24
O=C(CSc1nc2ccccc2c(=O)n1Cc1ccco1)c1ccccc1,15,-12,-30,-3,52*,-133
CN1/C(=C\C(=O)c2cncc(Br)c2)C(C)(C)c2ccccc21,16,26,-18,-10,56*,-71
Cc1ccc(C)c(N2CCN(C(=O)CCc3nc(-c4cccc(F)c4)no3)CC2)c1,5,10,-6,12,6,10
CN1C(=O)C(CCC(N)=O)NC1=S (configuration not stated),-3,5,27,0,17,20
c1ccc(-c2nnc(N3CCN(c4ccccn4)CC3)c3ccccc23)cc1,26,29,37,-6,21,6
CC(C)(C)C(=O)/C=c1\s/c(=C\c2ccc(-c3ccc([N+](=O)[O-])cc3)o2)c(=O)n1CC(=O)NC(N)=O,3,-425,55*,-20,9,-5
